Results taken from ChEMBL document CHEMBL3433997, “St. Jude Leishmania screening dataset” (2016).

These molecules were tested against Solute carrier family 2, facilitated glucose transporter member 1 (Homo sapiens) (UniProt P11166) (assay: ST_JUDE_LEISH: Cytotoxicity at 2uM final concentration against transgenic Leishmania Mexicana promastigotes LmGLUT1 that are glucose transport deficient and complemented with the human glucose transporter GLUT1. Activity is measured by DNA content using SYBR green in vitro).
Solute carrier family 2, facilitated glucose transporter member 1 (Homo sapiens), sequence (P11166 whole entry): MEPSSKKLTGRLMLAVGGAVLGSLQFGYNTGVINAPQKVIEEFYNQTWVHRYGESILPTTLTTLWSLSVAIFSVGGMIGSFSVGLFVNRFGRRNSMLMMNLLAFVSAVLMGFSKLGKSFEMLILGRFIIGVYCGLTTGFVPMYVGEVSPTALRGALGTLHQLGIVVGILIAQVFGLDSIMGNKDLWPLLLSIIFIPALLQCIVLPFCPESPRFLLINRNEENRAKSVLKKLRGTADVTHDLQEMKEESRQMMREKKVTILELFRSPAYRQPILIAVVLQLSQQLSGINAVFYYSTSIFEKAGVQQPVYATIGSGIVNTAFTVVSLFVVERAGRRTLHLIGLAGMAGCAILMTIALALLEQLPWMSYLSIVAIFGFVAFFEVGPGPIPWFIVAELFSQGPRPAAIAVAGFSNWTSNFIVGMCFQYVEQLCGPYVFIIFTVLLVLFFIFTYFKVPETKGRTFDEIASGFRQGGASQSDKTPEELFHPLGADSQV
Format: functional

Going from COc1cc(-c2nc(-c3ccc(C(=O)c4ccc(F)cc4)cc3)c(-c3ccccc3)[nH]2)cc(OC)c1O to Cc1cccc2nc(-c3cccc(-c4ccc(CNCc5cnn(-c6ccccc6)n5)cc4)c3)[nH]c12, the inhibition falls from 3.28% to 0.18%.

Compared with Cc1ccc(C(C)C)c(Oc2ccc3nc(N)nc(N)c3c2)c1, CNCc1ccc2nc(-c3coc(Cc4cc(Cl)ccc4OCC(C)C)n3)[nH]c2c1 is lower in inhibition: 13.2% for the first, 6.56% for the second.

First: Cc1nc2ccc3nc(NC(=O)c4ccno4)sc3c2s1
Second: Cc1nnc(N2C(=N)SC(=Cc3ccc(-c4ccc(OC(F)(F)F)cc4)o3)C2=O)s1
The inhibition of the first is lower: 1.74% for the first, 4.77% for the second.

Going from Cc1cc(N/N=C/c2ccccc2[N+](=O)[O-])c2cccc(C)c2n1 to COc1cccc2c(NN=Cc3cccc(Cl)c3)cc(C)nc12, the inhibition falls from 11.2% to -0.65%.

Going from Cc1ccccc1C1CCN(C2CCC(NC(=O)c3ccc(-c4cccc(C(F)(F)F)c4)o3)CC2)CC1 (stereo not given) to O=C(Nc1cccc(C(F)(F)F)c1)NC1CCN(c2ccnc3ccccc23)C1 (stereo not given), the inhibition falls from 5.47% to 1.65%.

Going from Cc1ccc(NC(=O)c2ccc(CN3CCCN(CC4CCCCC4)CC3)cc2)cc1F to Cc1ccc(CN2CCN(c3cc4c(cc3Cl)CCN4C(=O)Cc3ccc(NC(=O)c4ccc(C(F)(F)F)cc4)cc3)CC2)cc1, the inhibition falls from 8.8% to 6.58%.

Going from CC(=O)c1c(Cc2ccccc2Cl)c[nH]c1C to COc1ccc2c(=NN=Cc3ccccc3)cc(C)[nH]c2c1, the inhibition rises from 4.46% to 12.1%.

Going from NC1CCN(Cc2cccc(-c3ccc(-c4nc5ccccc5[nH]4)cc3)c2)C1 (stereo not given) to Cc1cccc2nc(-c3cccc(-c4cccc(CN5CCC(CO)CC5)c4)c3)[nH]c12, the inhibition rises from -1.1% to 9.53%.

First: COc1ccc(NS(=O)(=O)c2ccc(Oc3nc(C)nc4sc5c(c34)CCCC5)cc2)cc1
Second: CCCNS(=O)(=O)c1ccc(NC(=O)C(C)Oc2ccc([N+](=O)[O-])cc2)cc1 (stereo not given)
The inhibition of the first is higher: 3.13% for the first, 0.31% for the second.

Going from CN1CCN(c2ccnc3ccc(NC(=O)Nc4cccc5c(Br)cccc45)cc23)CC1 to COC(=O)Nc1ccc(-c2ccc(C(=O)NC3CCN(C[C@H](O)c4ccnc5ccc(OC)cc45)CC3)cc2)c(C)c1, the inhibition falls from 0.91% to 0.51%.

First: COc1cc(C=CC(=O)N2CCN(Cc3cccc(C)c3)CC2)ccc1OCc1c(C)noc1C
Second: COc1cc(NC(=O)c2sc(-c3ccc(Cl)cc3)cc2NC(=O)CN2CC[C@@H](O)C2)ccc1OCCN1CCCC1
The inhibition of the first is lower: 8.31% for the first, 23.1% for the second.

Compared with N#Cc1ccc(N2CCN(Cc3cccc(-c4cccc(-c5nc6cc(C(F)(F)F)ccc6[nH]5)c4)c3)CC2)nc1, Oc1ccc2[nH]c(-c3cccc(F)c3)nc2c1CN1CCC(O)(c2ccccc2)CC1 is higher in inhibition: 0.03% for the first, 3.21% for the second.

Going from O=S(=O)(c1csc2ccccc12)N(CCC(O)(C(F)(F)F)C(F)(F)F)Cc1cccc(O)c1 to COc1ccc(NC(=O)[C@H](CC(C)C)Nc2cc(C)nc(NCCc3ccccc3)n2)cc1, the inhibition rises from -1.82% to 3.57%.

First: CC1CCCN(S(=O)(=O)c2ccc(NC(=O)c3cc(-c4ccccc4O)n[nH]3)cc2)C1 (stereo not given)
Second: O=C(Cc1ccc(NC(=O)c2ccc(O)c(-c3cccc([N+](=O)[O-])c3)c2)cc1)NCCN1CCCCC1
The inhibition of the first is higher: 1.49% for the first, -0.19% for the second.

First: Cc1cccc(OCCCCON2C(=N)N=C(N)NC2(C)C)c1C
Second: Cc1c(CNCCCNc2nc3ccccc3[nH]2)sc(C(F)F)c1Br
The inhibition of the first is lower: 0.1% for the first, 3.07% for the second.

First: O=[N+]([O-])c1cccc(-c2ccc(C=NNc3cc(N4CCCC4)nc(N4CCCC4)n3)o2)c1
Second: Cc1cc(Oc2ccc(-n3ccnc3)cc2)nc(N2CCN(CCCN3CCCC3)CC2)n1
The inhibition of the first is lower: 3.39% for the first, 4% for the second.

Compared with O=C(COc1ccccc1)Nn1cnc2ccccc21, O=C(NCc1cccc(Br)c1)c1ccc(CNC2CCN(Cc3ccccc3)CC2)cc1 is higher in inhibition: 3.76% for the first, 5.34% for the second.

First: CC(C)C(C)(C#N)NC(=O)CSc1nc2ccc([N+](=O)[O-])cc2s1 (stereo not given)
Second: CNCCCNc1ccnc2cc(Cl)ccc12
The inhibition of the first is lower: -0.35% for the first, 3.07% for the second.

First: CCc1c(C)c2ccc3c(c2oc1=O)CN(CCc1ccc(F)cc1)CO3
Second: C[C@@H](N)C#Cc1cc2c(Nc3ccc(OCc4cccc(F)c4)c(Cl)c3)ncnc2s1
The inhibition of the first is higher: 6.07% for the first, 2.5% for the second.

First: COc1cc(CNC[C@@H](O)[C@H](Cc2ccccc2)NC(=O)c2cc(C3CCCC3)cc(N3CCCCS3(=O)=O)c2)cc(OC)c1
Second: C[C@H](Cc1ccc(C[C@@H](C)NCC(O)c2cc(Cl)c(N)c(Cl)c2)cc1)NCC(O)c1cc(Cl)c(N)c(Cl)c1 (stereo not given in full)
The inhibition of the first is higher: 5.15% for the first, 0.36% for the second.
